High-throughput results: PubChem, several laboratories
TWEAK Fn14 block: blocks TWEAK-Fn14 interaction in a reporter cell assay; inhibition, % at 10 µM; AID 1159606; 2% of 360,000 active; TWEAK-stimulated Fn14 reporter cells, luciferase luminescence, 8 h; in the data active = inhibition above about 50%
HSP90 inh: blocks HSP90-mediated luciferase refolding in reticulocyte lysate | 0.91% of 290,000 active | inhibition, % at 5.6 µM | Rabbit reticulocyte lysate, luciferase refolding luminescence, 3 h | AID 1789;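 active = inhibition above the screen-wide mean plus 3 SD, computed separately per campaign, cut at about 16% in these data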;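 also: 0% = DMSO wells and 100% = 60 µM geldanamycin wells; inhibitors lower the luminescence because luciferase stays unfolded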
TROY NFkB inh: inhibitors of TROY-dependent NF-kB signaling; inhibition, % at 10 µM; Q293 LMP1-TROYcd NF-kB luciferase reporter, 4 h; 0.98% of 360,000 active; AID 1347056;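 active = compounds whose plate-normalised and pattern-corrected inhibition of the luciferase reporter signal at the single screening dose is 50% or more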
EBV LMP1 NFkB: Epstein-Barr LMP1 NF-kappaB reporter inhibition; LMP1-induced NF-kappaB luciferase reporter cells, luminescence; inhibition, % at 12.5 µM; 0.69% of 350,000 active; AID 504558; in the data active = inhibition above about 41%; inconclusive = no clear call, values can overlap the other calls;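 also: 0% = neutral control wells and 100% = reference inhibitor control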
HSF1 inh: HSF1 inhibition; 0.77% of 300,000 active; activity change, negative = inhibition, % at 7.5 µM (by protocol); NIH3T3-HGL HSE-luciferase, MG132-induced, luminescence 8 h; hits give low values;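 active = more than half of replicate wells show activity change below -50%, luminescence cut by over half; inconclusive = some wells, but at most half, below -50%; inactive = no replicate well below -50%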;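 also: luciferase reports HSF-1 transcriptional activity via heat shock element; 0% = median of DMSO wells and -100% = zero luminescence signal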
HSF1 activator: increases HSF-1 driven luciferase reporter signal; NIH3T3-HGL HSF-1 luciferase reporter, MG132, 8 h; 100% = twice DMSO control signal; activation, % at 9 µM; 1.7% of 300,000 active; AID 504408;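 active = mean replicate activation of at least 50% with a set share of replicates each reaching 50%; inconclusive = only one of those two conditions met; inactive = mean below 50% and too few replicates reaching it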;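 also: 0% = median of the neutral control wells and 100% = twice that signal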
The depositor's hits bear a star; ? = inconclusive; . = not tested or not shown. The list is not random: actives were taken first. Their share in the collection is about 4.7%.

SMILES	TWEAK Fn14 block	HSP90 inh	TROY NFkB inh	EBV LMP1 NFkB	HSF1 inh	HSF1 activator
FC(F)(F)c1cccc(NC(=S)NCc2ccccn2)c1	-2.2	0.0	-2.4	-2.0	21.8	56.9*
O=C(CCl)Nc1cccc(Oc2ccccc2)c1	-7.1	1.8	2.6	-19.9	37.4	74.0*
C=CC(=O)Nc1ccc(Nc2nc(NC3CCC(N(C)C)CC3)nc3c2ncn3C(C)C)cc1 (stereo not given)	95.4*	.	71.2*	79.1*	.	.
Cc1ccc(Cc2c(C3CCCCC3)nc3c(C)cc(Br)cn23)cc1	57.3*	.	-18.6	.	.	.
COc1cccc(C(=O)CC(=O)C(=O)Nc2ccc(C)cc2Cl)c1	91.2*	4.9	35.6	46.4*	10.5	25.6
O=S(=O)(CCSc1nc2ccccc2o1)c1nc2ccccc2s1	91.4*	2.2	67.0*	-0.5	10.9	10.2
Nc1nc(=S)c2ncn(C3CCCCC3)c2[nH]1	-7.4	.	63.9*	-3.1	.	.
COc1ccc(O)c(/C=N/Nc2nc(Nc3ccccc3)nc(-n3nc(C)cc3C)n2)c1	59.7*	6.1	-28.4	62.0*	-13.0	-18.3
Cc1ccc(NC(=O)C2C3CCCCC32)cc1[N+](=O)[O-] (stereo not given)	-33.6	-2.2	-32.1	-31.0	18.4	29.8
CC(=NNc1nc2ccccc2o1)c1ncccn1	103.1*	.	14.9	58.3*	.	.
COc1cncc(C#Cc2ccccn2)c1	8.9	.	-65.0	.	.	.
C/C(=N\NC(=S)NC1CCCCC1)c1ccccc1	46.8	-4.2	54.1*	-1.5	-44.9	-46.2
COc1ccc(-c2nc3c4c(ncn3n2)-c2ccccc2CC42CCCC2)cc1	18.3	-3.2	2.1	2.4	-8.2	1.8
O=C(CSc1ccccn1)Nc1nc2ccccc2s1	-9.1	-4.9	-35.2	-13.1	7.6	9.9
COc1ccccc1NS(=O)(=O)c1cccc(NC(=O)Nc2ccc(Cl)cc2)c1	84.4*	-0.3	59.5*	-5.1	1.1	6.3
O=C(N/N=C/c1ccccc1)NC1CCCCC1	-15.4	2.1	-108.8	-5.9	10.3	34.5
O=C(COC(=O)Cc1c[nH]c2ccccc12)Nc1cccc(Br)c1	-14.8	.	-3.0	2.3	.	.
COc1ccc(NC(=O)/C(C#N)=C/c2cc(C)n(-c3ccc(N4CCOCC4)c([N+](=O)[O-])c3)c2C)cc1	78.9*	-3.1	37.6	44.5*	5.6	43.9
CC(C)OCCCN1CN(S(=O)(=O)c2ccccc2)c2nc3ccccc3nc21	76.7*	-1.1	.	-7.8	5.6	26.6
COc1ccc(S(=O)(=O)N2CCC[C@@H]2C(=O)N2CCC[C@H]2C(=O)NCc2ccncc2)cc1C	-5.9	.	-14.0	.	.	.
Cc1occc1-c1nnc(SCC(=O)Nc2ccccc2)n1C	-12.1	-3.3	-2.8	-1.4	-81.8*	-85.2
C[C@@H]1CN([C@@H](C)CO)C(=O)c2cc(Br)cnc2O[C@@H]1CN(C)Cc1cncnc1	-2.9	.	-9.0	1.9	.	.
Cc1oc2cc(O)ccc2c(=O)c1-c1cnn(-c2ccccc2)c1	-4.4	-0.8	-11.0	-2.9	13.9	-1.0
CCCNC(=O)c1cc(-c2ccc3c(c2)OCO3)on1	50.6*	13.6	-14.5	-12.4	20.0	32.9
O=C(NCCc1cn2ccccc2n1)c1cc(COc2ccc3ncccc3c2)on1	66.2*	2.5	40.7	12.0	-2.2	23.8
SMILES	TWEAK Fn14 block	HSP90 inh	TROY NFkB inh	EBV LMP1 NFkB	HSF1 inh	HSF1 activator
COC(=O)C1CCCCN1C(=O)c1cc(COc2cccc3cnccc23)on1 (stereo not given)	42.0	0.0	27.7	26.8	-23.8	-16.7
COc1ccc(C2NC(=O)NC(C)=C2C(=O)OC2CCCC(C)C2)cc1 (stereo not given)	72.7*	-5.0	44.3	11.4	17.0	14.1
CNC(=O)CCc1nc(-c2ccc(C(C)(C)C)cc2)no1	-1.3	2.8	-19.0	-1.9	8.6	17.7
CC(C)CCN1C(=O)c2ccc(C(=O)Nc3ccc(Br)cc3C(=O)O)cc2C1=O	-3.4	-1.9	57.6*	3.1	-4.8	-12.9
CC(C)C(C(=O)NCc1ccco1)N(CC1CCCO1)C(=O)CNS(=O)(=O)c1ccccc1 (stereo not given)	8.4	-0.6	-5.2	-4.5	1.5	-9.4
CC(C)C1Nc2c(O)cc(Cl)c([N+](=O)[O-])c2C2C=CCC21 (stereo not given)	26.7	-3.2	58.1*	17.7	-2.2	12.4
